According to PubChem BioAssay (NCATS):
Records with an inconclusive call do not appear. Entries that show only a call come without a potency. Values without a mark were called inactive. Calls of active or inactive are those of the source. Unless noted, calls come from the whole dose curve; as a rule, active = well fitted curve in the direction sought with a large enough effect; inconclusive = small, poorly fitted or top-dose-only effect, or another doubt; inactive = no such curve, though single readings can be large; an effect the other way counts as inactive or inconclusive.

Assays:
[1] = target: Cellular tumor antigen p53 (Homo sapiens) (UniProt P04637); assay: Primary qHTS for small molecule compounds that upregulate eGFP-tagged delta133p53alpha (in C-terminal) cells. (AID 2060324); note: potency is the fitted concentration of half-maximal effect
In short: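 Concentration-response screen: compounds titrated onto pre-induced NCI-H358 D133p53a-eGFP cells, incubated one day, fixed with 3.5% PFA. Per-cell GFP peak intensity was gated, then normalized against intraplate controls.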

[2] = target: Aldehyde dehydrogenase, mitochondrial (Homo sapiens) (UniProt P05091); assay: qHTS for Inhibitors of the Aldehyde Dehydrogenase Family (ALDH2) Validation screens (AID 2061302; active = well fitted inhibition curve with a large enough effect; title and protocol of this record describe different tests; note: potency is the fitted concentration of half-maximal effect)
[3] = target: Aldehyde dehydrogenase, mitochondrial (Homo sapiens) (UniProt P05091); assay: qHTS for Inhibitors of the Aldehyde Dehydrogenase Family (ALDH2) Primary screen (AID 2061308); note: nearly all actives have a fitted effect of over 55% in size
[4] = target: Retinaldehyde dehydrogenase 3 (Homo sapiens) (UniProt P47895); assay: qHTS for Inhibitors of the Aldehyde Dehydrogenase Family (ALDH1A3) Validation screen (AID 2061312); note: nearly all actives have a fitted effect of over 45% in size
[5] = target: Retinaldehyde dehydrogenase 3 (Homo sapiens) (UniProt P47895); assay: qHTS for Inhibitors of the Aldehyde Dehydrogenase Family (ALDH1A3) Primary screen (AID 2061315)
[6] = BET inhibitor-based combinations targeting novel dependencies in MECOM-rearranged (r) AML: SET-2 cell line (AID 2202231); conditions: SET-2 AML cells viability, CellTiter-Glo luminescence, 48 h; viability: stronger effect = lower value, series mostly up to about 46 µM; note: nearly all actives have a fitted effect of over 35% in size
In short: (§1)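 Each compound was tested at eleven concentrations on cells seeded at 500/well. After two days' incubation, ATP-based luminescence reported viability; responses relative to DMSO and blank wells yielded AUC and cell-line-centred Z-AUC.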

[7] = BET inhibitor-based combinations targeting novel dependencies in MECOM-rearranged (r) AML: OCI-AML3 cell line (AID 2202232); conditions: Potency: OCI-AML3 viability; note: nearly all actives have a fitted effect of over 35% in size; note: potency is the fitted concentration of half-maximal effect
In short: as §1

[8] = BET inhibitor-based combinations targeting novel dependencies in MECOM-rearranged (r) AML: MV-4-11 cell line (AID 2202233); note: nearly all actives have a fitted effect of over 45% in size
In short: (§2)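 First, 500 cells per well were seeded; next, drugs were pinned as 11-point doses; then plates sat 48 hr in the incubator; finally CellTiter-Glo was added and luminescence read, with AUC and Z-AUC computed.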

[9] = BET inhibitor-based combinations targeting novel dependencies in MECOM-rearranged (r) AML: AML-191 cell line (AID 2202236; note: nearly all actives have a fitted effect of over 35% in size; note: potency is the fitted concentration of half-maximal effect)
In short: as §1

[10] = BET inhibitor-based combinations targeting novel dependencies in MECOM-rearranged (r) AML: AML-194 cell line (AID 2202237; note: nearly all actives have a fitted effect of over 40% in size)
In short: as §1

[11] = target: Cellular tumor antigen p53 (Homo sapiens) (UniProt P04637); assay: Primary qHTS for small molecule compounds that upregulate eGFP-tagged delta133p53alpha (in N-terminal) cells. (AID 2060322); conditions: NCI-H358 eGFP-delta133p53alpha fluorescence, 24 h; activation: stronger effect = higher value;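 note: cells pre-induced with doxycycline then dosed without doxycycline; series mostly up to about 56 µM; nearly all actives have a fitted effect of over 75% in size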
In short: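 NCI-H358 cells pre-induced 24 h with 10 ng/ml doxycycline for eGFP-delta133p53alpha, plated dox-free and exposed 24 h at 37C to titrated compounds. Fixed, Hoechst-stained; gated GFP peak intensity by laser scanning cytometry, normalized to DMSO (0%) and 57.5 uM 5-azacytidine (100%).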

[12] = BET inhibitor-based combinations targeting novel dependencies in MECOM-rearranged (r) AML: HNT-34 cell line (AID 2202234); note: nearly all actives have a fitted effect of over 35% in size; note: potency is the fitted concentration of half-maximal effect
In short: as §2

[13] = BET inhibitor-based combinations targeting novel dependencies in MECOM-rearranged (r) AML: UCSD-AML1 cell line (AID 2202235); note: series mostly up to about 46 µM; nearly all actives have a fitted effect of over 40% in size
In short: as §2

[14] = target: Aldehyde dehydrogenase, mitochondrial (Homo sapiens) (UniProt P05091); assay: qHTS for Inhibitors of the Aldehyde Dehydrogenase Family (ALDH2) Confirmatory screens (AID 2061303; active = well fitted inhibition curve with a large enough effect; title and protocol of this record describe different tests; note: nearly all actives have a fitted effect of over 45% in size; note: potency is the fitted concentration of half-maximal effect)
[15] = qHTS for Inhibitors of the Aldehyde Dehydrogenase Family (ALDH1A2, ALDH1A3, ALDH2, ALDH3A1) (AID 2061307); note: nearly all actives have a fitted effect of over 50% in size; for potency: test system not described further here; potency is the fitted concentration of half-maximal effect
[16] = target: Retinaldehyde dehydrogenase 3 (Homo sapiens) (UniProt P47895); assay: qHTS for Inhibitors of the Aldehyde Dehydrogenase Family (ALDH1A3) Confirmatory screens (AID 2061311); note: nearly all actives have a fitted effect of over 60% in size; note: potency is the fitted concentration of half-maximal effect
[17] = target: Retinal dehydrogenase 2 (Homo sapiens) (UniProt O94788); assay: qHTS for Inhibitors of the Aldehyde Dehydrogenase Family (ALDH1A2) Confirmation screens (AID 2061314); note: potency is the fitted concentration of half-maximal effect; nearly all actives have a fitted effect of over 65% in size
[18] = target: Aldehyde dehydrogenase 1A1 (Homo sapiens) (UniProt P00352); assay: qHTS for Inhibitors of the Aldehyde Dehydrogenase Family (ALDH1A1) Confirmatory screens (AID 2061316); note: nearly all actives have a fitted effect of over 65% in size; note: potency is the fitted concentration of half-maximal effect

Chain of Cellular tumor antigen p53 (Homo sapiens) (P04637 whole entry, looked up): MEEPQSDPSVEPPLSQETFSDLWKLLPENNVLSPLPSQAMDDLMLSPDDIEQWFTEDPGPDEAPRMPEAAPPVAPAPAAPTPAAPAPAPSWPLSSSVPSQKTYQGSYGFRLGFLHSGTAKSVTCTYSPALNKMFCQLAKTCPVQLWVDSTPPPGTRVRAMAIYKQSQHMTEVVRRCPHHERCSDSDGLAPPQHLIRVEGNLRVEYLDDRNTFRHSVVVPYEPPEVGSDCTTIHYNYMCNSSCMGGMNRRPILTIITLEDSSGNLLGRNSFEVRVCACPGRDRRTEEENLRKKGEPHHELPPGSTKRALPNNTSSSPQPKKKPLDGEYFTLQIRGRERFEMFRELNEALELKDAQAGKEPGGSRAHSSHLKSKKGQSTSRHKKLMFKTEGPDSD

SMILES: CC(NC(C)(C)C)C(=O)c1cccc(Cl)c1 (stereo not drawn)
- Potency [1]: inactive
- Potency [2]: inactive
- Potency [3]: inactive
- Potency [4]: inactive
- Potency [5]: inactive
- viability [6]: 111%
- Potency [7]: inactive
- Potency [8]: inactive
- Potency [9]: inactive
- Potency [10]: inactive

SMILES: C[N+](C)(C)CC(=O)O
- Potency [2]: inactive

SMILES: N[C@@H](Cn1oc(=O)[nH]c1=O)C(=O)O
- Potency [1]: inactive
- Potency [2]: inactive
- Potency [4]: inactive

SMILES: NCCc1ccc(S(=O)(=O)F)cc1
- Potency [1]: inactive
- Potency [2]: inactive

SMILES: Cc1c2ccncc2c(C)c2c1[nH]c1ccccc12
- Potency [1]: 30.1 µM (active)
- Potency [2]: inactive
- Potency [4]: inactive

SMILES: Cc1[nH]c2ccc(O)cc2c1CCN
- Potency [1]: inactive
- Potency [2]: inactive
- Potency [4]: inactive

SMILES: O=S(=O)(F)Cc1ccccc1
- activation [11]: 5.78%
- Potency [12]: inactive
- Potency [13]: inactive
- Potency [9]: inactive
- Potency [10]: inactive

SMILES: CC(C)N(CCC(C(N)=O)(c1ccccc1)c1ccccn1)C(C)C (stereo not drawn)
- Potency [2]: inactive
- Potency [3]: inactive
- Potency [4]: inactive
- Potency [5]: inactive

SMILES: CC[C@@]1(O)C(=O)OCc2c1cc1n(c2=O)Cc2cc3ccccc3nc2-1
- Potency [1]: 3.79 µM (active)
- Potency [2]: inactive
- Potency [7]: 0.0132 µM (active)
- Potency [12]: 0.0053 µM (active)
- Potency [9]: 0.0209 µM (active)

SMILES: Cc1o[nH]c(=O)c1CC(N)C(=O)O (stereo not drawn)
- Potency [1]: inactive
- Potency [2]: inactive

SMILES: NC(N)=Nc1ccc2[nH]c3c(c2c1)C[C@@]1(O)[C@H]2Cc4ccc(O)c5c4[C@@]1(CCN2CC1CC1)[C@H]3O5
- Potency [2]: inactive

SMILES: COC(=O)C1=CCCN(C)C1
- Potency [2]: inactive
- Potency [4]: inactive

SMILES: CC1=NN=C(c2ccc(N)cc2)c2cc3c(cc2C1)OCO3
- Potency [1]: 21.3 µM (active)
- Potency [2]: 8.91 µM (active)

SMILES: CCCn1c(=O)c2[nH]c(C3CCCC3)nc2n(CCCOC(=O)c2ccc(S(=O)(=O)F)cc2)c1=O
- Potency [1]: inactive
- Potency [2]: inactive
- Potency [4]: inactive

SMILES: CCCCCCCCCCCCCC(=O)O[C@@H]1[C@@H](C)[C@@]2(O)[C@@H](C=C(CO)C[C@@]3(O)C(=O)C(C)=C[C@@H]23)C2C(C)(C)[C@@]21OC(C)=O (stereo partly drawn)
- Potency [1]: inactive
- Potency [2]: inactive
- Potency [4]: inactive

SMILES: C[N+]1(C)C2CCC1CC(OC(=O)C(CO)c1ccccc1)C2 (stereo not drawn)
- Potency [1]: inactive
- Potency [2]: inactive
- Potency [4]: inactive

SMILES: NN=C(N)N
- Potency [1]: inactive
- Potency [2]: inactive
- Potency [4]: inactive
- viability [6]: 108%
- Potency [7]: inactive
- Potency [8]: inactive
- Potency [12]: inactive
- Potency [13]: inactive
- Potency [10]: inactive

SMILES: CCCN(CCC)[C@@H]1CCc2ccc(O)cc2C1
- Potency [2]: inactive
- Potency [4]: inactive

SMILES: NC(=O)c1ccc(OCC(O)CN2CC=C(c3ccc(F)cc3)CC2)cc1 (stereo not drawn)
- Potency [1]: inactive
- Potency [2]: inactive

SMILES: CCC1(C2=NCCN2)Cc2ccccc2O1 (stereo not drawn)
- Potency [2]: inactive
- Potency [4]: inactive

SMILES: C=CCN1CCC23c4c5ccc(O)c4O[C@H]2C(=O)CC[C@@]3(O)C1C5 (stereo partly drawn)
- Potency [2]: inactive
- Potency [4]: inactive

SMILES: COC(=O)[C@@H](N)CCCN=C(N)N[N+](=O)[O-]
- Potency [1]: inactive
- Potency [2]: inactive
- Potency [4]: inactive
- Potency [7]: inactive
- Potency [8]: inactive
- Potency [12]: inactive
- Potency [13]: inactive
- Potency [9]: inactive
- Potency [10]: inactive

SMILES: O=c1[nH]oc2c1CCNC2
- Potency [2]: inactive
- Potency [4]: inactive

SMILES: NC(N)=NOCCC(N)C(=O)O (stereo not drawn)
- Potency [1]: inactive
- Potency [2]: inactive
- Potency [4]: inactive

SMILES: CC(C)(C)c1cc(C=C(C#N)C#N)cc(Br)c1O
- activation [11]: 19.6%
- Potency [12]: 16.6 µM (active)

SMILES: CN1CCC[C@@H]1Cc1c[nH]c2ccc(Nc3ncccc3[N+](=O)[O-])cc12
- Potency [1]: inactive
- Potency [2]: inactive
- Potency [3]: inactive
- Potency [4]: inactive
- Potency [5]: inactive

SMILES: CC[C@@H](C(N)=O)N1CCCC1=O
- Potency [1]: inactive
- Potency [2]: inactive
- Potency [4]: inactive
- viability [6]: 108%
- Potency [8]: inactive
- Potency [12]: inactive
- Potency [9]: inactive
- Potency [10]: inactive

SMILES: N#C/C(=C\c1ccc(O)c(O)c1)C(N)=S
- Potency [14]: 8.96 µM (active)
- Potency [15]: 3.18 µM (active)
- Potency [16]: 1.01 µM (active)
- Potency [17]: 5.65 µM (active)
- Potency [18]: 1.42 µM (active)

SMILES: CN1CCN(c2cnc3c(O)ccc(C(=O)O)c3c2)CC1
- Potency [14]: inactive
- Potency [15]: inactive
- Potency [3]: inactive
- Potency [16]: 12.7 µM (active)
- Potency [5]: inactive

SMILES: CC(=O)c1ccc(N=[N+]=[N-])cc1
- Potency [15]: 8.96 µM (active)

SMILES: CC(Cc1ccc(OCC(=O)O)cc1)NCC(O)c1cccc(Cl)c1 (stereo not drawn)
- Potency [2]: inactive
- Potency [4]: inactive

SMILES: O=C(CNC12CC3CC(CC(C3)C1)C2)c1ccc(Cl)cc1
- Potency [15]: inactive

SMILES: COC1=C[C@@H]2[C@@H]3Cc4ccc(OC)c(O)c4[C@]2(CCN3C)CC1=O
- Potency [15]: inactive
- Potency [3]: inactive
- Potency [16]: inactive
- Potency [17]: 7.12 µM (active)
- Potency [5]: inactive
- Potency [18]: inactive
- Potency [7]: inactive
- Potency [8]: inactive
- Potency [12]: inactive
- Potency [9]: inactive
- Potency [10]: inactive
